Reference: PubChem BioAssay

Assay: small-molecule microarray binders of probe aDKK1, primary screen, biochemical, biotinylated probe, 635/667 nm fluorescence (AID 1099);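 also: score merges 667nm spot fluorescence with signal to noise across triplicate slides; reference of the scale not given here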
Conditions: higher = more signal

SMILES | composite z-score
COC(=O)CC=C[C@@H](C)[C@@H](C=NOC[C@H]1O[C@H](c2ccccc2)C=C[C@@H]1Oc1ccc(OC)cc1)NS(=O)(=O)c1ccc(C)cc1 | 0.0033
C=CC1=C[C@H](O)[C@@H]2O[C@@H]2C12OCCCO2 | -0.296
COC(=O)CC=C[C@@H](C)[C@H](OCc1cccc(-c2ccccc2)c1)C1CCCCC1 | -0.416
CC(C)CON=C1C[C@@H](O)[C@@H](O)[C@@H]2[C@@H]3C(=O)N(Cc4ccc5c(c4)OCO5)C(=O)[C@@H]3CC[C@H]12 | -0.222
COc1ccc(O[C@H]2C=C[C@@H](c3ccccc3)O[C@@H]2CON=C(C)C)cc1 | 0.267
COC(=O)CC=C[C@@H](C)[C@@H](C=NOC(C)CN1CCCc2nc(C)c(C)cc21)OC (stereo partly specified) | -0.0071
CC(C)(C)N1C(=O)[C@H]2[C@H]3[C@H](O)[C@H](O)CC(=NO[C@@H]4O[C@H](CO)[C@@H](O)[C@H](O)[C@H]4O)[C@H]3CC[C@H]2C1=O | -0.215
C#CCCCON=C1C[C@@H](O)[C@@H](O)[C@@H]2[C@@H]3C(=O)N(C(C)(C)C)C(=O)[C@@H]3CC[C@H]12 | 0.765
CCOC(=O)NN=C1C[C@@H](O)[C@@H](O)[C@@H]2[C@@H]3C(=O)N([C@@H](C)c4ccccc4)C(=O)[C@@H]3CC[C@H]12 | -0.0719
COC(=O)[C@@H]1CC[C@H](C)[C@@H](c2ccc(C)cc2)N1C(=O)c1ccc(C=NO[C@H](C)c2cn([C@H](CO)Cc3ccccc3)nn2)cc1 | 0.178
CCOC(=O)CCN1C(=O)[C@H]2[C@H]3[C@H](O)[C@H](O)CC(=NNC(=O)OCc4ccccc4)[C@@H]3CC[C@H]2C1=O | -0.111
